# ChEMBL document CHEMBL3433997, “St. Jude Leishmania screening dataset” (2016)
# How the values were obtained:
# Assay type in all cases: functional
# [1] = molecular target: Solute carrier family 2, facilitated glucose transporter member 1 (Homo sapiens) (UniProt P11166); experiment: ST_JUDE_LEISH: Cytotoxicity at 2uM final concentration against transgenic Leishmania Mexicana promastigotes LmGLUT1 that are glucose transport deficient and complemented with the human glucose transporter GLUT1. Activity is measured by DNA content using SYBR green in vitro
# Chain of Solute carrier family 2, facilitated glucose transporter member 1 (Homo sapiens) (P11166 whole entry): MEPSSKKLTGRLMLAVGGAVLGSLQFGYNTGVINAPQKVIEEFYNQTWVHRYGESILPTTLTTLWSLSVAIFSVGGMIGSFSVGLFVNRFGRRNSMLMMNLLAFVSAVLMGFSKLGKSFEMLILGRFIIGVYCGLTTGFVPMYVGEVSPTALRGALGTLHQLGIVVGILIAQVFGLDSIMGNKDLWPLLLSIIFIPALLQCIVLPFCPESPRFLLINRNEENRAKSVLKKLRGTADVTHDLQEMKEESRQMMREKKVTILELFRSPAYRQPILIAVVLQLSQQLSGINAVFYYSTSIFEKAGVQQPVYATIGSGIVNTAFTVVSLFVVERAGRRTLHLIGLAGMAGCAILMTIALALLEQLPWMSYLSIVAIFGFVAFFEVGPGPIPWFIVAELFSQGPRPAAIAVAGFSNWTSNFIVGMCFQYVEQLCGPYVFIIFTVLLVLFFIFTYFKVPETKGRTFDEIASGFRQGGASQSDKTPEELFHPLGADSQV
# [2] = molecular target: Hexose transporter 1 (Plasmodium falciparum) (UniProt O97467); experiment: ST_JUDE_LEISH: Cytotoxicity at 2uM final concentration against transgenic Leishmania Mexicana promastigotes LmPfHT that are glucose transport deficient and complemented with the Plasmodium falciparum hexose transporter. Activity is measured by DNA content using SYBR green in vitro
# [3] = molecular target: Glucose transporter (Leishmania mexicana) (UniProt O61059); experiment: ST_JUDE_LEISH: Cytotoxicity at 2uM final concentration against transgenic Leishmania Mexicana promastigotes LmGT2 that are glucose transport deficient and complemented with the L. Mexicana glucose transporter 2. Activity is measured by DNA content using SYBR green in vitro
Compound,inhibition [1] [%],inhibition [2] [%],inhibition [3] [%]
Cc1cc(N)c2cc(NC(=O)c3cccc4ccccc34)ccc2n1,0.77,1.19,0
CS(=O)(=O)CCNCc1ccc(-c2ccc3ncnc(Nc4ccc(OCc5ccccc5)c(Cl)c4)c3c2)o1,-0.18,-1.51,-1.49
Cc1ccc(C2=NNC3(S2)C(=O)Nc2ccc(C)cc23)cc1 (stereo unspecified),-2.4,2.71,3.44
CCCCCn1c(Sc2ccc(C#N)c([N+](=O)[O-])c2)nnc1-c1cccs1,2.86,6.4,2.32
O=C(Nc1ccc2c(c1)CCC2)c1ccc(N2CCN(c3ccncc3)CC2)cc1,68.7,29.6,68.3
CCN(CC)c1ccccc1CNC(=O)c1cc(Cl)c(N)cc1OC,9.4,9.03,8.59
CCOC(=O)c1ccc(NC(=O)Nc2ccc(-c3cccc(-c4nc5cc(F)ccc5[nH]4)c3)cc2)cc1,2.36,2.86,1.54
CCOC(=O)C1=C(C)N=c2sc(=Cc3cc(Cl)ccc3O)c(=O)n2C1c1ccc(OC)cc1 (stereo unspecified),-0.92,0,0.91
COc1ccc2ncc(F)c(CCN3CC[C@@H](CNCc4cc5c(cn4)OCS5)C3)c2n1,2.66,1.69,-0.48
CNC(=O)c1ccccc1Nc1nc(Nc2cccc(CS(C)(=O)=O)c2)ncc1C,3.44,11.9,8.04
CC(C)c1cc(C(=O)N[C@@H](Cc2ccccc2)[C@H](O)CNC2CCCCC2)cc(N2CCCC2=O)c1,2.19,1.07,2.18
CC(C)c1ccc(Cn2cc(-c3ccncc3)c3cc(OCc4ccccc4)ccc32)cc1,0.76,0.58,2.49
COCCn1c(C)nc2ccccc2c1=O,1.04,1.69,-0.79
CCCN(Cc1ccc(OCC)cc1)Cc1cc(=O)c2cc(Cl)ccc2[nH]1,8.02,8,7.1
O=C(/C=C/c1ccc(Cl)c(Cl)c1)NCCCCCN1CCC(NC(=O)Nc2ccc(F)cc2F)CC1,1.35,2.88,1.33
COC1CCC(C(=O)Nc2ccc(-c3cccc(-c4nc5cc(C(F)(F)F)ccc5[nH]4)c3)cc2)CC1 (stereo unspecified),0.64,-0.27,0.65

Compound,inhibition [1] [%],inhibition [2] [%],inhibition [3] [%]
COc1cc(Cl)c(C)cc1-n1cc(C(=O)c2cc(Br)ccc2O)cc(C#N)c1=O,-0.77,-1.65,0.03
C=C[C@H]1CN(CCCCCCC)CC[C@H]1C[C@@H](Cc1ccnc2ccc(OC)cc12)OC(=O)[C@](OC)(c1ccccc1)C(F)(F)F,0.1,-0.32,-3.72
O=C(/C=C/c1ccc(Cl)c(Cl)c1)NCCCCCN1CCCN(C(=O)Nc2ccc(Cl)c(C(F)(F)F)c2)CC1,-0.86,-0.33,-2.37
CC(C)(CNC(=O)/C=C/c1ccc(Cl)c(Cl)c1)CNc1cc(=O)c2ccccc2[nH]1,-0.77,0.05,-2.49
OC(CNc1ccnc(Nc2ccccc2)n1)c1cccc(C(F)(F)F)c1 (stereo unspecified),4.65,4.22,0.68
Cn1ncc2c3c(CCN4CCC(NCc5cc6c(cn5)OCC6)CC4)c(Cl)cnc3ccc21,0.52,0.99,0.05
CC[C@@H]([C@@H](CC(C)C)C(=O)N[C@@H](CCCCNC(=O)OCc1ccccc1)C(=O)Nc1ccccn1)N(O)C=O,4.89,4.71,3.88
COC(=O)c1cccc(NC(=O)NC2CCN(c3ccnc(NCc4ccc(F)cc4)n3)CC2)c1,-2.83,-2.8,-0.54
Cc1nnsc1C(=O)Nc1cccc(-c2ccc(-c3nc4cc(F)ccc4[nH]3)s2)c1,1.06,0.37,-2.44
CN1CCN(Cc2cccc(-c3ccc4c(Nc5ccc(Oc6cccnc6)cc5)ccnc4c3)c2)CC1,4.73,5.64,4.34
Cc1[nH]c(C)c(-c2ccc(-c3ccccc3Cl)nc2)c(=O)c1Br,0.1,1.48,-0.05
CNC(=O)COc1ccc(Nc2nnc(-c3ccc(C)c(S(=O)(=O)NCC4CCCO4)c3)c3ccccc23)cc1 (stereo unspecified),1.3,0.12,-0.43
COc1cc2c(cc1OC)C(C)(C)CN1Cc3c(c(CO)c(OC)c(OC)c3OC)CC21 (stereo unspecified),4.54,3.72,4.31
CN(C)CCOc1ccnc2ccc(NC(=O)Cc3ccc(-c4ccncc4)c4ccccc34)cc12,1.07,-0.32,7.74
COc1ccccc1NS(=O)(=O)c1cc(C(=O)Nc2ccc(N3CCOCC3)c(S(=O)(=O)Nc3ccccc3Cl)c2)ccc1Cl,3.2,2.83,0.88
Cc1ccc(S(=O)(=O)N(C)c2ccccc2C(=O)Nc2ccccc2Oc2ccccc2)cc1,-0.78,-0.51,-3.37
